Source: PubChem BioAssay AID1347416 (National Center for Advancing Translational Sciences (NCATS), 2020)
Hit rate of the full screen: of about 4,100 compounds, about 1,600 (39%) were called active. Not shown: some 25% with an inconclusive outcome. Calls follow the shape of the dose curve; as a rule, active = well fitted inhibition curve with a large enough effect; inconclusive = small, poorly fitted or top-dose-only effect; inactive = no such curve, though single readings can be large or run the other way. Some of the results follow.

Test: qHTS Validation assay for Inhibitors of Plasmodium falciparum Dd2 growth in vitro; also: nearly all actives have a fitted effect of over 70% in size
Conditions: P. falciparum Dd2 in RBCs, SYBR Green growth, 72 h; series mostly up to 28.7 µM; activity change, negative = inhibition: at the top concentration
Summary of the method: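 P. falciparum Dd2-infected red blood cells (2.5% hematocrit, 0.3% parasitemia) grown 72 h at 37 °C under 5% O2 with compounds in a titration, 29 uM to 0.5 nM final. Growth read as SYBR Green-1 fluorescence after ~16 h lysis; artesunate 300 nM as positive control.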
% is scaled to controls: 0 for no effect and ±100 for the full control effect; potency is read from the fitted curve at half-maximal effect.

Row | SMILES | Potency | activity change, negative = inhibition
1 | O=C(N/N=C/c1ccccn1)c1ccccc1 |  | -1.81% (inactive)
2 | O=C([C@@H]1C[C@H](F)CN1C(=O)Nc1cccc(Cl)c1)N1CCCCC1 |  | 9.66% (inactive)
3 | Cc1cc(C)c(/C=C/c2onc(C)c2S(=O)(=O)N2CCC(C(=O)Nc3ccc(Cl)c(C(F)(F)F)c3)CC2)c(C)c1 | 10.6 µM (active) | 
4 | CC(C)C[C@@H](NC(=O)[C@@H](O)[C@H](N)Cc1ccccc1)C(=O)O | 2.99 µM (active) | 
5 | C#CCN(C)Cc1nc(C2(O)CCN(C(C)=O)CC2)cs1 |  | 10.6% [at 43.1 µM] (inactive)
6 | COc1ccc(C2Nc3ccccc3C(=O)N2Cc2ccccc2)cc1COc1ccc(Cl)cc1Cl (centres undefined) | 8.41 µM (active) | 
7 | O=C1CN(Cc2ccc(-c3ccccc3)cc2)CCN1c1cc(Cl)ncn1 |  | 8.44% (inactive)
8 | COc1cc(F)ccc1-c1nc(-c2c(C)noc2C)cc2[nH]c(C)cc12 |  | -24.1% [at 43.1 µM] (inactive)
9 | CCn1cc(CN2CCN(C(=O)c3ccsc3)CC2)ccc1=O |  | 38.8% (inactive)
10 | CCN(CC)c1ccc(-n2nc3cc(C)c(NC(=O)c4ccccc4F)cc3n2)cc1 |  | -28.1% (inactive)
11 | CCCCN(C(=O)c1cccc(S(=O)(=O)N(C)c2ccc(C)cc2)c1)c1c(N)n(CCCC)c(=O)[nH]c1=O | 5.31 µM (active) | 
12 | CCn1ncc(N2CCC(NC(=O)COc3ccc(F)cc3)CC2)cc1=O |  | -8.45% (inactive)
13 | CCCS(=O)(=O)N1CC(=O)N(c2cccc(F)c2)C(C)(C(=O)NC2CCCCCC2)C1 (centres undefined) |  | 23.3% (inactive)
14 | CCCC(C)C(=O)Nc1ncc(S(=O)(=O)c2ccc([N+](=O)[O-])cc2)s1 (centres undefined) | 5.96 µM (active) | 
15 | CC1=C[C@@H](CN2CCCC2)[C@H](C(C)C)C[C@H]1Cc1nnc(-c2ccc([N+](=O)[O-])cc2)o1 | 3.85 µM (active) | 
16 | O=C(Nc1ccccc1)[C@H]1O[C@H](CCN2CCN(c3ccc(F)cc3)CC2)CC[C@@H]1O | 10.9 µM (active) | 
17 | COc1ccc(C(=O)N[C@@H]2CN(Cc3cccc(OC)c3)CCC[C@H]2O)cc1 | 10.9 µM (active) | 
18 | O=C(Nc1cccc(Oc2ccc(C(=O)O)c(C(=O)O)c2)c1)c1ccc(-c2ccccc2)cc1 |  | 11.3% (inactive)
19 | CCOC(=O)c1c[nH]c2c(C)cc(C)cc2c1=O | 4.22 µM (active) | 
20 | CCOC(=O)c1c(-c2ccccc2)oc2ccc(O)c(CN3CCCC3)c12 | 0.596 µM (active) | 
21 | CCCOc1cccc(C2c3c(oc4cc(C)c(C)cc4c3=O)C(=O)N2CCCN2CCOCC2)c1 (centres undefined) | 13.3 µM (active) | 
22 | Oc1[nH]c2ccccc2c1N=NC(=S)N1CCOCC1 | 2.11 µM (active) | 
23 | Cc1ccc(CNC(=O)CCc2c(C)nc3nc(C)nn3c2C)cc1 |  | 11.6% (inactive)
24 | CCOC(=O)c1c(CN2CCN(c3ccccc3)CC2)oc2cc(Br)c(O)cc12 | 1.88 µM (active) | 

Row | SMILES | Potency | activity change, negative = inhibition
25 | Cc1cc(=O)n2[nH]c(NC(=O)c3cccc(Cl)c3)nc2n1 |  | -24% (inactive)
26 | CC(C)CNC(=O)C(C)(C)Oc1nn(CC2CC2)c2ccc(CN3CCCC3)cc12 | 19.3 µM (active) | 
27 | COc1ccc(C2=NOC3(CCN([S+](=O)([O-])c4cccc(OC)c4)C3)C2)cc1 (centres undefined) |  | 7.53% (inactive)
28 | CCN(C(=O)CSc1nc(-c2ccc(C(C)C)cc2)no1)c1cccc(C)c1 | 1.06 µM (active) | 
29 | COc1cc(C)cc(CN2CCC(Cc3ccccc3)CC2)c1O | 0.75 µM (active) | 
30 | Cn1nc(C(F)(F)F)c(-c2ccc(F)cc2)c1NC(=O)Nc1ccc(F)cc1 | 1.88 µM (active) | 
31 | O=C1Cc2cc(S(=O)(=O)N3CCN(c4cccc(Cl)c4)CC3)ccc2N1 |  | -37.7% (inactive)
32 | C=CCCC(CN1CCCC1)Oc1ccc(C(=O)N2CCCC2)cn1 (centres undefined) | 13.3 µM (active) | 
33 | CN(C)c1cc(N2CCCC(NC(=O)c3ccsc3)C2)ncn1 (centres undefined) |  | 17.4% (inactive)
34 | O=C1CCCCN1Cc1nc(C2CCOC2)no1 (centres undefined) |  | 38.8% (inactive)
35 | CN(Cc1cccn1C)C(=O)C1CC1 |  | 50.1% [at 57.5 µM] (inactive)
36 | COc1ccc(-c2cn3c(n2)sc2cc(C(=O)NCCCN4CCCCC4)ccc23)cc1 | 4.73 µM (active) | 
37 | Cc1ccc(C)c(N2CCN(CCCNC(=O)c3cnn(-c4cccc(Cl)c4)c3C3CCN(C(=O)OC(C)(C)C)CC3)CC2)c1 | 8.41 µM (active) | 
38 | COc1ccc2c(c1)C=C([C@@H]1C[C@H]3CN(c4ccccc4)C(=O)[C@]34CCCN14)CO2 | 0.944 µM (active) | 
39 | Cc1ccc(CSCc2ccc(C(=O)NC3CC3)o2)cc1 | 2.66 µM (active) | 
40 | CCN(CC)S(=O)(=O)c1ccc(NC(=O)CCc2c(C)nc3cc(-c4ccc(Cl)cc4)nn3c2C)cc1 | 4.73 µM (active) | 
41 | CC(C)CN1CCN(C(=O)CCC[C@@H]2[C@H]3CCCN4CCC[C@@H](CN2Cc2cccnc2)[C@@H]34)CC1 |  | -17% (inactive)
42 | COc1ccc(Nc2cc(O)c3ncccc3c2)cc1 | 0.75 µM (active) | 
43 | Cc1c(N/N=C(\C#N)C(=O)c2ccccc2)c(=O)n(-c2ccccc2)n1C | 6.68 µM (active) | 
44 | Cc1cc(C[C@@H]2COC[C@@H]2NC(=O)CCc2ccc(=O)[nH]n2)on1 |  | 50.1% (inactive)
45 | O=[S+]([O-])(NCC1CN(Cc2ccc(O)cc2)CC12CN(c1ccccc1)C2)c1ccccc1 (centres undefined) | 6.68 µM (active) | 
46 | CCN1CCN(Cc2ccc(NC(=O)c3cc(NC(=O)c4cc(-c5ccc(OC)cc5)n[nH]4)cc(OC)c3)cc2C(F)(F)F)CC1 | 0.168 µM (active) | 
47 | CC(C)(C)OC(=O)N1CCC(CNC(=O)c2ccc(F)cc2)CC1 |  | 29.3% (inactive)
48 | COc1cc(NC(=O)CSc2nc3nc(C)c(Cc4ccc(C)cc4)c(C)n3n2)cc(OC)c1 |  | -10.1% (inactive)

Row | SMILES | Potency | activity change, negative = inhibition
49 | CCOc1ccc(CCNC(=O)c2ccc3c(c2)N(Cc2ccccc2F)C(=O)c2ccccc2S3=O)cc1OCC (centres undefined) | 10.6 µM (active) | 
50 | Cc1cccc(C)c1-c1nc(C(=O)NCc2ccc(F)cc2)n2ccccc12 |  | -24.8% (inactive)
51 | CCOC(=O)C1=C(C)NC(=S)N(C(C)=O)C1c1ccc(Cl)cc1 (centres undefined) |  | -15% (inactive)
52 | CCN(CC)CCNC(=O)c1ccc(NC(=O)c2cccc(S(=O)(=O)N3CCc4ccccc43)c2)cc1 | 5.31 µM (active) | 
53 | O=c1c2ccccc2c(C=Nc2cccc(S(=O)(=O)NC3=NCCCCC3)c2)c(O)n1Cc1ccccc1 | 13.3 µM (active) | 
54 | O=C(Nc1ncccc1O)c1ccc(NS(=O)(=O)c2ccc3[nH]c(=O)[nH]c3c2)cc1 | 0.422 µM (active) | 
55 | COc1ccc(C(=O)N2CCC[C@H]2c2nc(-c3ccccc3Cl)no2)cc1OC |  | 4.37% (inactive)
56 | Cc1ccccc1-n1c(SCC(=O)Nc2ccc(Cl)cc2Cl)nc(O)cc1=O |  | -7.22% (inactive)
57 | CC(C)[C@@H]1CN(S(=O)(=O)c2ccc(Cl)cc2Cl)C[C@H]1N(C)C | 6.68 µM (active) | 
58 | Cc1ccc(C2=CC(c3ccc(Cl)cc3)n3nc(-c4ccc(C)cc4)nc3N2)cc1 (centres undefined) | 1.68 µM (active) | 
59 | Cc1ccc(-c2nn(-c3ccccc3)cc2CSC(=N)N)cc1 |  | -29.1% (inactive)
60 | OC[C@H]1CCN(Cc2ccc(-c3cccc(Cl)c3Cl)o2)C[C@@H]1O |  | -7.08% (inactive)
61 | CC(C)CN(Cc1cc(=O)oc2cc3c(cc12)CCCC3)CC(C)C | 15 µM (active) | 
62 | COc1ccc(C(=O)N2CCN(c3nnc4cccc(C)n34)CC2)cc1F |  | 6.68% (inactive)
63 | Cc1ccccc1NC(=O)c1c(NC(=O)c2ccco2)sc2c1CCC(C(C)(C)C)C2 (centres undefined) | 13.3 µM (active) | 
64 | CN(C)c1ccc(CN2CCC3(CC2)COc2ccccc2C(=O)N3)cc1 | 2.66 µM (active) | 
65 | COc1ccccc1Cn1cc(C(=O)c2ccc(C)cc2)c(=O)c2cc(C)ccc21 |  | -9.93% (inactive)
66 | CC(C)C(=O)NCC1CN(Cc2ccccc2)C(=O)c2c(ccnc2-c2ccc(OCC(=O)O)cc2)O1 (centres undefined) | 2.11 µM (active) | 
67 | CC(CCc1ccccc1)NCC(O)c1cccc([N+](=O)[O-])c1 (centres undefined) | 0.473 µM (active) | 
68 | S=C(NCc1ccccc1)Nc1ccncc1 |  | 12.2% (inactive)
69 | CCC(=O)C1=C(c2ccc(OC)c(OC)c2)N(C(=O)CC)n2c(CC)nnc2S1 | 4.73 µM (active) | 
70 | Cc1ccsc1C(=O)NCc1nnc2ccc(-c3ccc(Cl)cc3)nn12 |  | 7.85% (inactive)
71 | COc1cccc(S(=O)(=O)N2C[C@@H](Oc3ccccc3)C[C@@H]2C(=O)N2CCOCC2)c1 |  | -1.89% (inactive)
72 | Cc1ccc(C)c(NC(=O)CN(C)C(=O)c2ccc(-c3cccc(C(F)(F)F)c3)o2)c1 | 2.11 µM (active) | 

Row | SMILES | Potency | activity change, negative = inhibition
73 | CCO[C@H]1CN(C(=O)CCc2nc3c(C)c(C)ccc3[nH]2)C[C@@H]1O |  | 14.7% (inactive)
74 | CC(C)c1ccccc1NC(=O)CSc1nnc(COc2ccccc2Cl)o1 |  | 38.9% (inactive)
75 | CCc1noc(-c2cn(C3CCN(C(=O)c4ccc(F)c(F)c4)CC3)nn2)n1 |  | 38.9% (inactive)
76 | O=C(Nc1ccc2c(N3CCCC3)ncnc2c1)c1cccc(Br)c1 | 0.668 µM (active) | 
77 | O=C(CC1CCCN(c2cnn(CC3CC3)c(=O)c2)C1)NCc1ccccc1 (centres undefined) |  | 8.87% (inactive)
78 | Cc1ccc(NC(=O)Cn2cccc2-c2nc(-c3ccccc3)no2)c(C)c1 |  | 17.6% (inactive)
79 | CN1CCN(c2cc(=O)c3ccnc(-c4cn[nH]c4)c3o2)CC1 |  | 14.8% [at 43.1 µM] (inactive)
80 | COc1ccc(-c2cc(N3CCN(C(=O)c4c[nH]c5ccccc45)CC3)n[nH]2)cc1 | 15 µM (active) | 
81 | Cc1ccc(OCc2nc(C3CCN(C(=O)c4c5c(nc6ccccc46)CCCC5)CC3)no2)cc1 | 9.44 µM (active) | 
82 | CCN1CCN(C(=O)c2ccc3c(c2)N(Cc2c(F)cccc2Cl)C(=O)c2ccccc2S3)CC1 | 0.0084 µM (active) | 
83 | Cc1cccc(N(C)S(=O)(=O)c2nnc(NC(=O)C(C)Oc3ccccc3)s2)c1 (centres undefined) |  | -12.3% (inactive)
84 | Oc1cc(Nc2ccc(N3CCCCC3)cc2)cc2cccnc12 | 0.842 µM (active) | 
85 | O=C(c1ccccc1F)N1CCC(Oc2ncccc2C(=O)N2CCCCC2)C1 (centres undefined) |  | 14.2% (inactive)
86 | Cn1c(=O)c(=O)n(C)c2cc(N3CCCC3)c(NC(=O)c3ccccc3F)cc21 |  | 7.8% (inactive)
87 | Cc1ccoc1C(=O)Nc1ccc(CC(=O)O)cc1 |  | 32.1% (inactive)
88 | CC(C)(C)NC(=O)C1CCCN(C2CCN(C3Cc4ccccc4C3)CC2)C1 (centres undefined) |  | -11.4% (inactive)
89 | O=C(Nc1cccc(-c2nc3ccccc3[nH]2)c1)c1ccc(C(=O)Nc2cccc(-c3nc4ccccc4[nH]3)c2)cc1 | 2.66 µM (active) | 
90 | O=C(/C=C/c1ccccc1)Nc1cccc(C(=O)O)c1 |  | 36.5% (inactive)
91 | CCc1noc(-c2cccn3c(CNC(=O)COc4ccc(F)cc4)nnc23)n1 |  | 38.7% (inactive)
92 | CCOc1cccc(CN2C[C@@H]3C(=O)N(CCN4CCc5ccccc5C4)C(=O)[C@@H]3C2)c1 |  | -2.17% (inactive)
93 | CCN1C(=O)c2cccc3c(S(=O)(=O)Nc4ccccc4)ccc1c23 |  | 37.8% (inactive)
94 | COc1cc(NC2CCCCC2O)c2nc(-c3ccc(Cl)cc3)ccc2c1 (centres undefined) | 5.31 µM (active) | 
